Assay outcomes from PubChem.
Shown are actives, neighbours in structure and some others; about 2.8% of the full set was active somewhere.
WRN helicase inh: WRN helicase (human) inhibition; Q14191; 360,000 compounds, 0.46% hits; AID 651768; Potency, µM (top dose mostly 114 µM), most hits filed as inhibitors; WRN helicase unwinding, fluorescent forked duplex, kinetic; further: nearly all actives have a fitted effect of over 55% in size
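WRN at 20 nM final was preincubated with compound for 15 min at room temperature; reaction started with 100 nM forked duplex oligonucleotide carrying fluorophore and quencher plus 2 mM ATP (final). Unwinding followed kinetically by red fluorescence (ex 525/em 598 nm).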
Pol eta inh-1: blocks human DNA polymerase eta activity. Potency, µM (doses to about 114 µM), actives largely listed as inhibitors. recombinant Pol eta, fluorescent DNA replication assay. 390,000 compounds, 1.2% hits
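Pol eta at 10 nM preincubated with compounds 15 min at room temperature; reaction started with fluorescent substrate (50 nM final) and read kinetically at 0 and 10 min.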
Pol iota inh: DNA polymerase iota (human) inhibition; Q9UNA4; Pol iota fluorescent replication assay, 10 min; Potency, µM (titrated, usually from 115 µM), actives largely listed as inhibitors; 390,000 compounds, 1% hits
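Fluorescent replication assay read twice, at 0 min and 10 min after adding 50 nM (final) substrate. Enzyme (10 nM) and compounds were first incubated 15 min at room temperature; enzyme-free buffer wells were negative controls.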
Pol beta inh: DNA polymerase beta (human) inhibition; P06746; Pol beta primer extension/strand displacement, fluorescence kinetic; Potency, µM (series often up to 114 µM), usual class: inhibitors; 340,000 compounds, 1.3% hits; AID 485314
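Enzyme-only controls used 10 nM Pol beta; buffer lacking enzyme served as negative control. Compound preincubated 15 min, then 50 nM substrate added; 0 and 10 min reads at room temperature.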
Pol kappa inh-1: DNA polymerase kappa (human) inhibition; Q9UBT6; purified Pol kappa, fluorescent DNA synthesis assay, 10 min; Potency, µM (titrated, usually from 107 µM), hits mostly inhibitors; 400,000 compounds, 0.53% hits; AID 588579
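Kinetic fluorescence readout at 0 and 10 min followed reaction start with substrate at 50 nM final. Beforehand, enzyme (10 nM Pol kappa) stood 15 min with compound at room temperature; buffer-only wells were negative controls.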
PI5P4Ka inh: blocks human PI5P4K alpha kinase activity; PI5P4Kalpha enzyme, ADP-Glo luminescence, 60 min; stronger effect = lower value; max response, %; 330,000 compounds, 1.2% hits; active means max response of -50% or lower; inconclusive means between -30% and -50%; inactive means -30% or higher; further: value at the top dose of about 77 µM
Target sequence (P48426 whole entry, looked up): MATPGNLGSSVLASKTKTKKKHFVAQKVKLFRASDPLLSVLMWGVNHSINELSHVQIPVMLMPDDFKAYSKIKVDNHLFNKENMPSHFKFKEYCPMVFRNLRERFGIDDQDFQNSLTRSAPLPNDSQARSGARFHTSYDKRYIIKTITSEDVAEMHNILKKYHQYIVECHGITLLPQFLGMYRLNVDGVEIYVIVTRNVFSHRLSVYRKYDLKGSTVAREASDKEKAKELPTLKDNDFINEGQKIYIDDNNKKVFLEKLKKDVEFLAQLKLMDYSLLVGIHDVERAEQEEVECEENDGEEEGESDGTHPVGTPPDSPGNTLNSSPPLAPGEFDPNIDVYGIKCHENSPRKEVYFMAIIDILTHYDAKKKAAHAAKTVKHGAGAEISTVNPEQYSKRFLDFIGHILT
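ADP-Glo luminescence end-point after a 60 min room-temperature kinase reaction. PI5P4Kalpha and substrate in HEPES pH 7.4 buffer with EGTA, 0.1% CHAPS and 5% DMSO; ATP at 5 microM final.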
TbPGK inh: validation of Trypanosoma brucei phosphoglycerate kinase inhibitors. shares compounds with Pol kappa inh-1. TbPGK coupled GAPDH assay, Kinase-Glo luminescence. Potency, µM (top dose mostly 57.5 µM), usual class: inhibitors. 500 compounds, 79% hits; further: nearly all actives have a fitted effect of over 65% in size
Pol iota confirm: Inhibitors of human DNA polymerase iota, confirmation | shares compounds with Pol kappa inh-1 | AID 720496 | Pol iota primer extension, TAMRA/BHQ fluorescence | 1,500 compounds, 77% hits | Potency, µM, usual class: inhibitors
Pol kappa inh-2: confirmation of human DNA polymerase kappa inhibitors | purified Pol-kappa, fluorescent strand-displacement substrate | shares compounds with Pol eta inh-1 | AID 720501 | Potency, µM, actives largely listed as inhibitors | 920 compounds, 76% hits
Pol eta inh-2: Pol eta (human) inhibition, cherry-pick confirmation; 2,600 compounds, 64% hits; Pol eta primer extension, TAMRA/BHQ fluorescence, 10 min; shares compounds with Pol eta inh-1; Potency, µM, most hits filed as inhibitors
Each line names hits and unclear results; the compound was inactive in the other large screens (follow-up assays come after a bar, where shown). Unless noted, the call rests on the fitted dose curve; in most records, active means well fitted curve in the direction sought with a large enough effect; inconclusive means small, poorly fitted or top-dose-only effect, or another doubt; inactive means no such curve, though single readings can be large; an effect the other way counts as inactive or inconclusive.

O=C(O)C1Oc2cc3ccccc3cc2O1	Pol eta inh-1 18µM, Pol iota inh 28µM, Pol beta inh 7.9µM | Pol iota confirm 75 | Pol kappa inh-2 8.4 | Pol eta inh-2 48
CCCSc1nsc(SCCC)c1C#N	none
CCc1n[nH]c(=S)n1/N=C/c1cc(OC)cc([N+](=O)[O-])c1O	WRN helicase inh inconclusive, Pol eta inh-1 20µM, Pol iota inh inconclusive, PI5P4Ka inh -57.1 | Pol iota confirm 33.6 | Pol eta inh-2 60.1
COc1ccc(CCn2c(=S)[nH]c(=O)c3cccnc32)cc1OC	none (no result: WRN helicase inh, Pol eta inh-1, Pol beta inh, PI5P4Ka inh)
Nc1cc(C(=O)OCC(=O)NCc2ccco2)ccc1Cl	Pol eta inh-1 18µM, Pol iota inh inconclusive, Pol beta inh inconclusive, PI5P4Ka inh inconclusive | Pol eta inh-2 inconclusive
CCSc1nc2sc3c(c2c(=O)n1CC)CCC3	Pol iota inh inconclusive, Pol beta inh inconclusive
CCOc1ccc(S(=O)(=O)Nc2cc(SCC(=O)O)c(O)c3ccccc23)cc1	WRN helicase inh 79.4µM, Pol eta inh-1 44.7µM, Pol iota inh 10µM, Pol beta inh inconclusive, PI5P4Ka inh inconclusive | Pol iota confirm inconclusive | Pol eta inh-2 inconclusive
Cc1cccc2c(N=NC(=O)c3ccc(NS(=O)(=O)c4cccs4)cc3)c(O)[nH]c12	WRN helicase inh 20µM, Pol eta inh-1 11µM, Pol iota inh inconclusive, Pol kappa inh-1 inconclusive, PI5P4Ka inh -77 (no result: Pol beta inh) | Pol iota confirm 17 | Pol eta inh-2 19
COc1ccc(C(=O)/C=C/c2ccc(OCc3ccccc3)cc2)cc1CSCC(=O)O	WRN helicase inh inconclusive, Pol eta inh-1 44.7µM, Pol iota inh 44.7µM | Pol iota confirm inconclusive | Pol eta inh-2 inconclusive
COCCN1C(=O)c2oc3ccccc3c(=O)c2C1c1ccc(OC)c(OC)c1 (stereo not drawn)	WRN helicase inh inconclusive, Pol eta inh-1 22µM, Pol iota inh inconclusive, Pol kappa inh-1 79µM, PI5P4Ka inh inconclusive | Pol iota confirm 84 | Pol eta inh-2 inconclusive
Oc1ccc(-c2csc(-c3cccnc3)n2)cc1O	WRN helicase inh inconclusive, Pol eta inh-1 25µM, Pol iota inh 28µM, Pol beta inh inconclusive, Pol kappa inh-1 32µM | Pol iota confirm 84 | Pol eta inh-2 inconclusive
Cc1cccc(N2CCN(C(=O)c3ccc4c(c3)N(Cc3ccccc3)C(=O)c3ccccc3S4(=O)=O)CC2C)c1 (stereo not drawn)	none (no result: WRN helicase inh, Pol eta inh-1, PI5P4Ka inh)
CC(=O)c1ccc(S(=O)(=O)N2CCCC2)cc1	none (no result: PI5P4Ka inh)
